# Data as given in PubChem BioAssay AID1631 (National Center for Advancing Translational Sciences (NCATS), 2009).
# Screen size: about 260,000 compounds; about 890 (0.34%) were called active. A call without a number means that no potency is given here. Not shown: some 1% with an inconclusive outcome. The call rests on the fitted dose curve; in most records, active means well fitted activation curve with a large enough effect; inconclusive means small, poorly fitted or top-dose-only effect; inactive means no such curve, though single readings can be large or run the other way. Many of the other results were omitted from the sample, so actives are more common in it than they were.
# Target: Pyruvate kinase PKM (Homo sapiens) (UniProt P14618)
# Experiment: qHTS Assay for Activators of Human Muscle isoform 2 Pyruvate Kinase; further: nearly all actives have a fitted effect of over 55% in size
# Details: purified PKM2, Kinase-Glo ATP luminescence; Potency: activation; series mostly up to 57.5 µM
# Description: NIH Chemical Genomics Center [NCGC] Matthew G. Vander Heiden, M.D., Ph.D. [Harvard Medical School, 77 Avenue Louis Pasteur, Boston, MA 02115] MLPCN Grant: 1 R03 MH085679-01 NCGC Assay Overview: Human pyruvate kinase muscle 2 (hPK-M2) enzyme was supplied as a highly purified (>95% pure) preparation from Harvard Medical School and assayed for its ability to generate ATP from ADP using phosphoenolpyruvate (PEP) as a substrate. ATP generation was detected in a coupled reaction by luciferase-mediated luminescence, an ATP-dependent process. […] The enzyme was assayed at an intermediate level of activity to screen for both inhibitors and activators.
# NCGC Assay Protocol Summary: Three uL of substrate mix (at r.t.) in assay buffer (50 mM Imidazole pH7.2, 50 mM KCl, 7 mM MgCl2, 0.01% Tween 20, 0.05% BSA) was dispensed into white solid bottom 1,536 well microtiter plates so that the final concentrations of substrates in the assay were 0.1 mM ADP and 0.5 mM PEP. 23 nL of compound were delivered by a pin tool and 1 uL of enzyme mix in assay buffer (4 degree Celsius) was added. Plates were incubated at room temperature for 1 hour. Two uL of detection mix (Kinase-Glo, Promega; at 4 degree Celsius protected from light) was added and luminescence read by a ViewLux (Perkin Elmer) at 5 second exposure/plate. Data were normalized to the uninhibited and AC100 inhibition (no enzyme). To monitor activation, the first column contained a titration of the activator, NCGC00031955-01 (16-point 1:2 dilutions in duplicate starting at 57 uM) and the first 16 rows of column 4 contained 57 uM of NCGC00031955-01.
# Potency means the concentration at half of the fitted maximal effect.
# Chain of Pyruvate kinase PKM (Homo sapiens) (P14618 whole entry, looked up, canonical isoform): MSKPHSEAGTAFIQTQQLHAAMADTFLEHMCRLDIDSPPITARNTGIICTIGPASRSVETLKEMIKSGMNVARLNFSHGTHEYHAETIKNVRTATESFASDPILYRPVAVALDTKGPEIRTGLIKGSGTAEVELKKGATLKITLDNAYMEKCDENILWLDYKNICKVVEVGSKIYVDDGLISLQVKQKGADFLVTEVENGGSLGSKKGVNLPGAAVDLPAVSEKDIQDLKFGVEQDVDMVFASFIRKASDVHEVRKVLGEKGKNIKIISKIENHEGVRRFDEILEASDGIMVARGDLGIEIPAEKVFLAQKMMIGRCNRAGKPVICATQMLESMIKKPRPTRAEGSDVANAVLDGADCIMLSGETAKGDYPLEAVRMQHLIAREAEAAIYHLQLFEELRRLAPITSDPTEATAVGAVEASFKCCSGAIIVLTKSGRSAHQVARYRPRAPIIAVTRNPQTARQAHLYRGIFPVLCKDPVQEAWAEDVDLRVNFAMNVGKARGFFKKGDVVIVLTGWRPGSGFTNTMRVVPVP
SMILES,activation,Potency
O=C(NC(=S)NC1CCCCC1)c1ccc(Cl)cc1,–,inactive
CCOc1ccccc1NC(=S)N1CCN(c2cccc(C)c2C)CC1,"-8.49% [at 11.5 µM, 0% is enzyme alone, no compound] (inactive)",–
O=C(NCc1ccccn1)c1c(O)c2c([nH]c1=O)CCCC2,–,3.16 µM (active)
COc1nnc(-c2ccc(C)c(S(=O)(=O)N(C)C)c2)c2ccccc12,–,inactive
Cc1cc(NC(=O)c2ccco2)c(=O)n(Cc2c(F)cccc2Cl)c1,–,inactive
c1ccc(Cc2ccc(OCCn3ccnc3)cc2)cc1,–,inactive
C/C(=N\N(C)C)c1ccc(OCCOc2ccc([N+](=O)[O-])cc2)cc1,–,inactive
Cc1ccccc1-c1nnn(CC(=O)c2ccc(S(=O)(=O)N3CCCC3)cc2)n1,–,7.94 µM (active)
O=C(NCC1CCCO1)c1cc2c([nH]c3ccccc32)c(-c2ccc(F)cc2)n1 (configuration not stated),–,inactive
COc1ccc(C2=NN(C(=O)CCC(=O)O)C(c3cccs3)C2)cc1OC (configuration not stated),–,inactive
COc1ccc(-c2nn(-c3ccccc3)cc2/C=C2/SC(=S)N(CCCC(=O)O)C2=O)c(C)c1,"-3.19% [at 11.5 µM, 0% is enzyme alone, no compound] (inactive)",–
Cc1ccccc1CN1C[C@@H]2C[C@@H](c3ccc4nsnc4c3)N3CCC[C@@]23C1=O,–,inactive
Cc1cccc(-n2ncc(Cl)c(Cl)c2=O)c1,–,inactive
CCN1C(=S)N[C@@H](CCc2ccccc2)[C@H](C(=O)OC)[C@H]1C,–,inactive
COC(=O)c1ccc(COc2ccc(/C=C/C(=O)c3ccc(OC)c(CSCC(=O)O)c3)cc2OC)cc1,–,inactive
COc1ccc(C2CC(c3ccccc3)=NN2C(=O)c2ccc(Cl)c([N+](=O)[O-])c2)cc1 (configuration not stated),–,inactive
CS(=O)(=O)Nc1ccc(C2=NN(S(C)(=O)=O)C(c3cccs3)C2)cc1 (configuration not stated),–,inactive
O=S(=O)(NC1CCCCC1N1CCN(c2ccccc2F)CC1)c1ccccc1 (configuration not stated),–,inactive
O=C(NCCN1CCN(C(=O)c2cccc([N+](=O)[O-])c2)CC1)C(=O)NCc1ccc(Cl)cc1,–,inactive
O=C(NCc1ccc2c(c1)OCO2)C1CCCN(S(=O)(=O)c2cccs2)C1 (configuration not stated),–,inactive
CN(C(=O)CC1C(=O)NCCN1Cc1ccc(F)cc1Cl)C1CCCCC1 (configuration not stated),–,inactive
COc1ccc(NS(=O)(=O)c2ccc(N3CCN(CCO)CC3)c([N+](=O)[O-])c2)cc1,–,inactive
CCCCC(C(=O)NC(C)(C)C)N(Cc1ccccc1)C(=O)c1snc(C(N)=O)c1N (configuration not stated),–,inactive
COc1ccc(-c2oc3ncnc(NCCCO)c3c2-c2ccc(OC)cc2)cc1,–,inactive
CCn1c(SCc2cc(=O)n3ccsc3n2)nc2ccccc21,–,inactive
COc1ccc(Cl)cc1NC(=O)c1cccc(N2C(=O)C3CC=CCC3C2=O)c1 (configuration not stated),–,inactive

SMILES,activation,Potency
CNC(=O)COc1ccc(S(=O)(=O)Nc2ccccc2)cc1,–,10 µM (active)
Cc1ccc2nc(C)cc(N/N=C/c3ccc(F)cc3)c2c1,–,15.8 µM (active)
CC(=O)CCC(=O)c1ccc2ccccc2c1,–,inactive
CCCn1c(C2CCCN2c2nc(-c3ccc(OC)cc3)cs2)nc2ccccc21 (configuration not stated),–,inactive
C=CCNC(=S)/N=c1/ccccn1Cc1ccccc1,–,inactive
O=C(NCc1cccs1)C1CCN(S(=O)(=O)c2ccc3c(c2)OCCO3)CC1,–,3.98 µM (active)
Cc1ccc(S(=O)(=O)N2CCN(C)CC2)cc1,–,inactive
O=C(Nc1ccc(C(=O)N2CCCCC2)cc1)c1cccc([N+](=O)[O-])c1,–,inactive
O=C(NCc1ccc(Cl)cc1)C1CCN(S(=O)(=O)c2cccs2)CC1,–,inactive
COC(=O)c1ccc(CN2CCCC(C(=O)Nc3cccc(-n4cnnn4)c3)C2)cc1 (configuration not stated),–,inactive
Clc1cccc(Cl)c1OCCOCCNCc1ccccc1,–,inactive
O=C(CCCC(=O)N1CCN(c2cccc(Cl)c2)CC1)c1ccccc1,–,inactive
CCCOC1CCCN(C(=O)c2cc(COc3cncc(Cl)c3)on2)C1 (configuration not stated),–,inactive
Cc1ccc(S(=O)(=O)c2c(N)n(C)c3nc4ccccc4nc23)cc1,–,12.6 µM (active)
CN(C(=O)CSc1nncc2ccccc12)C1CCCCC1,–,inactive
CCOc1ccccc1N1C(=O)CC(Sc2nccc(C)n2)C1=O (configuration not stated),–,inactive
CC1(C(=O)NCCc2c[nH]c3ccccc23)C=CC2(CCCCC2)N1C(=O)c1ccccc1 (configuration not stated),–,inactive
Cc1ccc(C)c(OCc2cc(C(=O)N3CCN(c4cnccn4)CC3)no2)c1,–,inactive
CC1CCN(C(=S)NC(=O)c2ccccc2Br)CC1,–,inactive
COc1cc(/C=C/C(=O)N2CCc3ccccc3C2)cc(OC)c1OC,–,inactive
O=C(/C=C/c1ccc([N+](=O)[O-])o1)NNC(=O)c1ccc(F)cc1,–,inactive
CCN(CC)CCn1c(N)c(S(=O)(=O)c2ccccc2)c2nc3ccccc3nc21,–,inactive
COC(=O)c1[nH]c2ccccc2c1NC(=O)CN1CCCc2ccccc21,–,28.2 µM (active)
CC(=O)c1ccc2c(ccc3ccccc32)c1,–,inactive
C/C(=N\NC(=O)c1ccoc1C)c1ccccc1O,–,inactive
O=C(c1ccc2c(c1)OCCO2)C1CCN(S(=O)(=O)c2cccc(F)c2)CC1,–,inactive

SMILES,activation,Potency
N=c1oc2ccccc2cc1C(=O)NCc1ccccc1,–,inactive
O=C(Nc1ccc(N2CCOCC2)c(Cl)c1)c1ccc(S(=O)(=O)N2CCOCC2)cc1,–,inactive
O=C(Nc1nnc(S(=O)(=O)N2CCCCCC2)s1)c1cccc(Br)c1,–,inactive
C=CCNC(=O)CSc1nc2scc(-c3ccco3)c2c(=O)n1CC=C,–,inactive
COc1ccc(CNS(=O)(=O)c2cc(-c3cc(C)no3)ccc2C(C)C)cc1,"2.22% [at 0.46 µM, 0% is enzyme alone, no compound] (inactive)",–
CCC(C)c1ccc(NC(=S)N2CCCC2)cc1 (configuration not stated),–,inactive
C=CCn1c(SCC(=O)NCC2CCCO2)nc2sc(C)c(C)c2c1=O (configuration not stated),–,inactive
CCC(=O)Nc1c(S(=O)(=O)c2ccccc2)c2nc3ccccc3nc2n1Cc1ccccc1,–,inactive
O=C(Nc1ncc([N+](=O)[O-])s1)C1COc2ccccc2O1 (configuration not stated),–,inactive
O=c1c2ccccc2nnn1CSc1nnnn1-c1ccccc1,–,28.2 µM (active)
Cc1cc(C)cc(OCc2nnc(SCC(=O)Nc3ccccc3)o2)c1,–,inactive
Cc1ccc(NC(=S)Nc2ccc(F)cc2)cc1,–,inactive
Cc1ccc(NC(=O)CSc2cccc3cccnc23)c(C)c1,–,inactive
Cc1noc(C)c1CSCC(=O)N(CCC(C)C)c1c(N)n(Cc2ccccc2)c(=O)[nH]c1=O,–,inactive
CC(=O)c1cc2c(cc1NC(=O)Cn1nc(-c3ccc(F)cc3)ccc1=O)OCO2,–,inactive
CC(=O)Nc1cccc(Nc2nc(-c3cccs3)nc3ccccc23)c1,–,inactive
CCOc1ccc(NS(=O)(=O)c2ccc(OCC(=O)NCCCOC)cc2)cc1,–,inactive
CCOC(=O)c1ccc(NC(=O)Cc2cccs2)cc1,–,inactive
Cc1cccc(CSc2nc3c(c(=O)n2C)SCC3)c1,–,15.8 µM (active)
COc1cccc(NC(=O)CSc2nnc(Cc3ccc(OC)c(OC)c3)o2)c1,–,14.1 µM (active)
CCCc1cc(C(=O)N2CCCC(CO)(CCCc3ccccc3)C2)n(C)n1 (configuration not stated),–,inactive
COC(=O)COc1ccc(S(=O)(=O)Nc2ccc(NC(C)=O)cc2)cc1,–,inactive
O=C(Nc1ccc(S(=O)(=O)Nc2ccccn2)cc1)c1ccccc1,–,inactive
CC(=O)N1c2ccc(S(=O)(=O)N3CCCC(C(=O)Nc4cccc(F)c4)C3)cc2CC1C (configuration not stated),–,inactive
O=C(Cc1ccc(Cl)cc1)NC(=S)Nc1ccccc1O,–,inactive
Cc1ccc(-n2ncc3c2CC(C)(C)CC3NC(=O)Cc2c(C)noc2C)cc1 (configuration not stated),–,inactive

SMILES,activation,Potency
O=C(NCc1cccs1)C1CCN(S(=O)(=O)c2ccc(Cl)cc2)CC1,–,14.1 µM (active)
CCSc1nsc(NC(=O)Nc2ccccc2OC)n1,–,inactive
Cc1ccc(CN2CCN(Cc3cn(C)nc3-c3ccccc3)CC2CCO)o1 (configuration not stated),–,inactive
N#C[C@]1(S(=O)(=O)c2ccccc2)C[C@@H]2ON=C(c3cccc(Br)c3)[C@@H]2C1,–,inactive
C=C(C)Cn1c(SCC(=O)NCc2ccco2)nc2sc3c(c2c1=O)CCC3,–,inactive
O=c1cc(Cn2nnc(-c3ccc(Cl)cc3)n2)nc2sccn12,–,14.1 µM (active)
Cc1ccccc1NC(=O)CSc1nc2ccc(Nc3nc(N4CCOCC4)nc(N4CCOCC4)n3)cc2s1,–,inactive
O=C(NCc1ccccn1)C1CCN(S(=O)(=O)c2ccc(Br)cc2)CC1,–,inactive
O=C(CNc1cccc(S(=O)(=O)N2CCCCC2)c1)Nc1ccccc1F,–,inactive
COc1ccc(CCn2c(=N)c(C(=O)NCc3ccco3)cc3c(=O)n4cccc(C)c4nc32)cc1,–,inactive
COCc1cc(=O)n2[nH]c(C)c(-c3ccccc3)c2n1,"-8.06% [at 11.5 µM, 0% is enzyme alone, no compound] (inactive)",–
O=S(=O)(c1ccc2c(c1)OCCO2)N1CCc2ccccc21,–,inactive
COc1ccc(C2=NN(C(C)=O)C(c3ccccc3)C2)cc1 (configuration not stated),–,inactive
O=C(NCc1ccc(Cl)cc1)c1cc2c(nc3sccn32)s1,–,inactive
COc1cccc(OCC(O)CNC(=O)c2oc3c(C)c(C)ccc3c2C)c1 (configuration not stated),–,inactive
CCC(=O)Nc1nc(C)c(C(=O)Nc2cccc(Cl)c2)s1,–,inactive
O=C(Nc1ccc(Cl)cc1)c1cccc(OC(=S)N2CCOCC2)c1,–,inactive
COCCNc1cc(-c2ccccc2)nc2cc(-c3cccc(F)c3)nn12,–,inactive
COc1ccccc1-c1nnc(SCC(=O)Nc2ccccc2)o1,–,inactive
CN1CCCN(S(=O)(=O)c2ccc3c(c2)OCCO3)CC1,–,3.55 µM (active)
CCc1ccccc1OCC(=O)Nc1ccc2c(c1)OCCO2,–,inactive
CN(NS(=O)(=O)c1cccs1)c1ncc(C(F)(F)F)cc1Cl,–,inactive
CC(=O)N1CCc2c(sc(NC(=O)CCS(=O)(=O)c3ccccc3)c2C#N)C1,–,inactive
CSc1nc2ccc(S(=O)(=O)N3CCc4ccccc43)cc2s1,–,2.24 µM (active)
